Assay [1] concerns the target Cellular tumor antigen p53 (Homo sapiens) (UniProt P04637). The experiment in a line: Primary qHTS for small molecule compounds that upregulate eGFP-tagged delta133p53alpha (in N-terminal) cells. (AID 2060322).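 For activation: cells pre-induced with doxycycline then dosed without doxycycline; series mostly up to about 56 µM; 0% = DMSO vehicle and 100% = reference activator.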 Note: nearly all actives have a fitted effect of over 75% in size. Note: potency is the fitted concentration of half-maximal effect. The settings on record: NCI-H358 eGFP-delta133p53alpha fluorescence, 24 h; activation: stronger effect = higher value. The method, boiled down: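 NCI-H358 cells pre-induced 24 h with 10 ng/ml doxycycline for eGFP-delta133p53alpha, plated dox-free and exposed 24 h at 37C to titrated compounds. Fixed, Hoechst-stained; gated GFP peak intensity by laser scanning cytometry, normalized to DMSO (0%) and 57.5 uM 5-azacytidine (100%).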
A general note: qHTS replaces the single test concentration by a dilution series.

Assay [2] concerns the target Aldehyde dehydrogenase, mitochondrial (Homo sapiens) (UniProt P05091). Description: qHTS for Inhibitors of the Aldehyde Dehydrogenase Family (ALDH2) Primary screen (AID 2061308).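 Note: plate controls were vehicle for no effect and reference inhibitor for full effect; nearly all actives have a fitted effect of over 55% in size.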
Assay [3] has as its target Retinaldehyde dehydrogenase 3 (Homo sapiens) (UniProt P47895). The experiment in a line: qHTS for Inhibitors of the Aldehyde Dehydrogenase Family (ALDH1A3) Primary screen (AID 2061315).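 Note: plate controls were DMSO vehicle for no effect and reference inhibitor for full effect.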

Molecules are shown by their SMILES. Several values for one entry are separate records, joined by “and”; a condition that tells them apart may be missing. Equal values may be shown once. Inconclusive results are not listed. A number with no mark means an inactive call. Activity calls are given as the source filed them. Calls come from the whole dose curve; as a rule, active = well fitted curve in the direction sought with a large enough effect; inconclusive = small, poorly fitted or top-dose-only effect, or another doubt; inactive = no such curve, though single readings can be large; an effect the other way counts as inactive or inconclusive. Square brackets hold non-standard residues; d marks the D form. Peptide text beside a SMILES is read from it. 2Abz = Nc1ccccc1C(=O)O

Sequence of Cellular tumor antigen p53 (Homo sapiens) (P04637 whole entry, looked up): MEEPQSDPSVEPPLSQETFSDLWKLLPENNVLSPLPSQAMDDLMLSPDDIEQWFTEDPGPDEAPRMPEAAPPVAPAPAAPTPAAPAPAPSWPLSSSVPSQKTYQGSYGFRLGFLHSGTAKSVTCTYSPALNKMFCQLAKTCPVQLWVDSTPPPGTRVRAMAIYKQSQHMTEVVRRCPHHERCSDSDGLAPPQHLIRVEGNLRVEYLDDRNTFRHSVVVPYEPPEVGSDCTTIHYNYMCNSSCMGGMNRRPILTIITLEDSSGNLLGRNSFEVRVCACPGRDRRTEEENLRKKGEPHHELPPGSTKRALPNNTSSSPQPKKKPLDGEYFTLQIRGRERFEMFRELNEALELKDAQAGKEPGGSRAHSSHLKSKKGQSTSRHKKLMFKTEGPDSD

For `CC1=COC(OC2OC(CO)C(O)C(O)C2O)C2C(CO)CC(OC(=O)/C=C/c3ccc(O)cc3)C12` (configuration not stated), in assay [1], the activation is -9.16%. In addition, the Potency result in assay [2] and in assay [3] was “inactive” throughout.
Consider `CC1=CC2/C=C(\C)CC[C@@H](O)[C@@H](O)[C@@H]3O[C@@H]3C(=O)[C@]23C(=O)N[C@@H](CC(C)C)[C@@H]3[C@@H]1C` (some centres not stated), for which the activation in assay [1] was 0%. The Potency result in assay [2] and in assay [3] was “inactive” in each case.
For the compound `C=C(C(=O)O)C1CC2=C(C)C(=O)CC2C(C)CC1O` (configuration not stated), the Potency in assay [1] is 12 µM (active). The Potency entry in assay [2] and in assay [3] was “inactive” each time.
For `C/C(=C\CO[C@@H]1O[C@H](CO[C@H]2OC[C@](O)(CO)[C@H]2O)[C@@H](O)[C@H](O)[C@H]1O)C(C)(C)O`, in assay [1], the activation is -5.34%. In addition, the Potency entry in assay [2] and in assay [3] was “inactive” throughout.
Consider `CC(C)C1=CCC(C)(O)C(OC2OC(CO)C(O)C(O)C2O)C1` (configuration not stated), for which, in assay [1], the activation is -17.6%. Moreover, the Potency entry in assay [2] and in assay [3] was “inactive” each time.
In the case of `COC(=O)c1ccnc(-c2cc(C(=O)Nc3ccc(C4(N)CC4)cc3)ccn2)c1`, in assay [1], the activation was 1.67%. Besides, the Potency entry in assay [2] and in assay [3] was “inactive” throughout.
As to `COc1cc(/C=C/C(=O)OC[C@H]2O[C@@](CO)(O[C@H]3O[C@H](CO)[C@@H](O)[C@H](O)[C@H]3O)[C@@H](OC(=O)/C=C/c3ccc(O)c(OC)c3)[C@@H]2O)ccc1O`, the activation in assay [1] was -3.82%. Further, the Potency entry in assay [2] and in assay [3] was “inactive” throughout.
Turning to `CC1OC(OC2C(OC(=O)[C@]34CCC(C)(C)C[C@H]3C3=CCC5[C@@]6(C)CC[C@H](OC7OC(C(=O)O)C(O)C(O)C7O)C(C)(C)C6CC[C@@]5(C)[C@]3(C)CC4O)OC(CO)C2O)C(O)C(O)C1OC1OCC(O)C(O)C1O` (some centres not stated), in assay [1], the activation was -3.82%. For the same compound, the Potency result in assay [2] and in assay [3] was “inactive” in each case.
As to `OCC1OC(Oc2cc(O)c3c(c2)OC(c2ccc(O)cc2)C(O)C3)C(O)C1O` (configuration not stated), the activation in assay [1] was -25.2%. The Potency result in assay [2] and in assay [3] was “inactive” throughout.
In the case of `OC[C@H]1O[C@@H](Oc2cc(O)c3c(c2)O[C@@H](c2ccc(O)cc2)[C@H](O)C3)[C@H](O)[C@@H](O)[C@@H]1O`, the activation in assay [1] is 4.46%. In addition, the Potency result in assay [2] and in assay [3] was “inactive” throughout.
Regarding `COc1cc(CO)ccc1O[C@@H]1O[C@H](CO)[C@@H](O)[C@H](O)[C@H]1O`, the activation in assay [1] is -7.14%. Besides, the Potency result in assay [2] and in assay [3] was “inactive” in each case.
On to `CCC(C)C1NC(=O)C2CCCN2C(=O)C(C(C)C)NC(=O)c2ccccc2NC(=O)C(Cc2ccc(O)cc2)NC(=O)C(C)NC(=O)C(C(C)O)NC1=O` (configuration not stated) (cyclo([2Abz]VPITAY); configuration not given here), for which, in assay [1], the activation is 0.763%. Further, the Potency result in assay [2] and in assay [3] was “inactive” in each case.
Regarding `CN1[C@@H]2CC[C@H]1CC(OC(=O)c1c[nH]c3ccccc13)C2` (some centres not stated), the activation in assay [1] was -6.21% and -7.16%. Also, the Potency result in assay [2] and in assay [3] was “inactive” each time.
As to `C/C=C/C=C/C(O)=C1\C(O)=C(C)C(=O)[C@@]2(C)OC(=O)[C@@](C)(NC(=O)/C=C/C(=O)O)[C@@H]12`, the activation in assay [1] was 10.7%. The Potency result in assay [2] and in assay [3] was “inactive” each time.
As to `COc1cc(/C=C/C(=O)O[C@@H]2C[C@@](O)(C(=O)O)C[C@@H](O)[C@@H]2O)ccc1O`, the activation in assay [1] is -1.53%. In addition, the Potency result in assay [2] and in assay [3] was “inactive” throughout.
With `CC(O)CCc1ccc(O[C@@H]2O[C@H](CO)[C@@H](O)[C@H](O)[C@H]2O)cc1` (some centres not stated), the activation in assay [1] is -10.7%. The Potency entry in assay [2] and in assay [3] was “inactive” in each case.
For the compound `O=c1c2cccnc2n(-c2cccc([N+](=O)[O-])c2)c(=O)n1Cc1ccncc1`, the activation in assay [1] is -20%. For the same compound, the Potency entry in assay [2] and in assay [3] was “inactive” each time.
With `C[C@@H]1C[C@H](O)/C=C/[C@H](O)[C@@H](O)CC(=O)O1`, in assay [1], the activation was -9.92%. Further, the Potency entry in assay [2] and in assay [3] was “inactive” throughout.
`CC1=CCC[C@@H]2[C@](CCc3ccoc3)(C(=O)O)[C@H](C)CC[C@@]12C`: the activation in assay [1] is -28.2%. Also, the Potency entry in assay [2] and in assay [3] was “inactive” each time.
With `CN(C)CC1CCn2c(c(C3=C(c4cn(C)c5ccccc45)C(=O)NC3=O)c3ccccc32)C1` (configuration not stated), the Potency in assay [1] is 34.3 µM (active). The Potency result in assay [2] and in assay [3] was “inactive” throughout.
Turning to `COc1cc2nc(=NC(=O)c3cccnc3)n3c(c2cc1OC)NCC3`, the activation in assay [1] is 3.34%. The Potency entry in assay [2] and in assay [3] was “inactive” throughout.
On to `O=C(O)CC/C=C\C[C@H]1CO[C@@H](c2ccccc2Cl)O[C@H]1c1ccccc1O`, for which the activation in assay [1] is -9.67%. In addition, the Potency entry in assay [2] and in assay [3] was “inactive” throughout.
Regarding `CN(CC1COCCO1)S(=O)(=O)Nc1ccc2ccc3ncc(-c4cnn(C)c4)cc3c(=O)c2c1` (configuration not stated), the activation in assay [1] was 0.893%. Besides, the Potency result in assay [2] and in assay [3] was “inactive” each time.
As to `C=C1CC2C3(C)C(O)CC(=O)C(C)(C)C3C(O)C(OC(C)=O)C2(C)C2C(=O)OC(C)(C(=O)OC)C(=O)C12C` (configuration not stated), the activation in assay [1] was 27.5%. Further, the Potency entry in assay [2] and in assay [3] was “inactive” in each case.

Source of the values: PubChem BioAssay (NCATS).
